# Values without a mark were called inactive. Inconclusive results are not listed. Entries that show only a call come without a potency. Calls of active or inactive are those of the source. Unless noted, calls follow the shape of the dose curve; as a rule, active = well fitted curve in the direction sought with a large enough effect in the repeat runs; inconclusive = weak or mixed curves; inactive = no such curve, though single readings can be large; an effect the other way counts as inactive or inconclusive.
# Columns and labels:
# [1] = target: Luciferin 4-monooxygenase (Photinus pyralis) (UniProt P08659); assay: qHTS assay to identify small molecule inhibitors of firefly luciferase (AID 1224835); also: nearly all actives have a fitted effect of over 25% in size
# Chain of Luciferin 4-monooxygenase (Photinus pyralis) (P08659 whole entry, looked up): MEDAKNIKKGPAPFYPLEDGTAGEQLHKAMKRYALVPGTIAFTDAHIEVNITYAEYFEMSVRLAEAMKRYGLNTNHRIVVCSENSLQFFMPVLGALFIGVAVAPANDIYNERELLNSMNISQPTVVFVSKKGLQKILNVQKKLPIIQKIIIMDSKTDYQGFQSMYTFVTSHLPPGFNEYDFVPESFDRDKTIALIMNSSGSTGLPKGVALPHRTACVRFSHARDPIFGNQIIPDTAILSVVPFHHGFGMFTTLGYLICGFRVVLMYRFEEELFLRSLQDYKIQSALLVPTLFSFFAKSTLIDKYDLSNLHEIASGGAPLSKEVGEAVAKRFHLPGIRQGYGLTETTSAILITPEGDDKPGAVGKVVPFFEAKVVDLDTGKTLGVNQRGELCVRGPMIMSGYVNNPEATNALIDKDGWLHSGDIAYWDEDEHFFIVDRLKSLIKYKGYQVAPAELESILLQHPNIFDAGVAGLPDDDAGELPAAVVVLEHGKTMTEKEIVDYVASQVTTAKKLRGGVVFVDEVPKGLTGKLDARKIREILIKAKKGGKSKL
# In short: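 Quantitative HTS format; KM concentrations of both substrates. Purified P. pyralis FLuc activity quantified from luminescence images.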
# [2] = qHTS assay to identify small molecule agonists of the constitutive androstane receptor (CAR) signaling pathway - cell viability counter screen (AID 1224836); also: nearly all actives have a fitted effect of over 45% in size; also: potency is read from the fitted curve at half-maximal effect
# In short: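 Using CellTiter-Fluor, viability of HepG2 cells harbouring hCAR and CYP2B6-2.2kb was measured following 23 h incubation with a 15-concentration compound series plus PK11195 (0.75 uM final).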
# [3] = qHTS assay to identify small molecule antagonists of the constitutive androstane receptor (CAR) signaling pathway - cell viability counter screen (AID 1224837); also: nearly all actives have a fitted effect of over 45% in size; also: potency is read from the fitted curve at half-maximal effect
# In short: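 Counter screen run in HepG2-CYP2B6-hCAR cells: 4 hr settle, compound titration (15 concentrations) with 50 nM CITCO, 23 hr at 37 C/5% CO2, CellTiter-Fluor fluorescence.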
# [4] = target: Nuclear receptor subfamily 1 group I member 3 (Homo sapiens) (UniProt Q14994); assay: qHTS assay to identify small molecule antagonists of the constitutive androstane receptor (CAR) signaling pathway (AID 1224838);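 also: HepG2 cells stably expressing hCAR with CYP2B6 luciferase reporter stimulated by CITCO; nearly all actives have a fitted effect of over 40% in size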
# Chain of Nuclear receptor subfamily 1 group I member 3 (Homo sapiens) (Q14994 whole entry, looked up): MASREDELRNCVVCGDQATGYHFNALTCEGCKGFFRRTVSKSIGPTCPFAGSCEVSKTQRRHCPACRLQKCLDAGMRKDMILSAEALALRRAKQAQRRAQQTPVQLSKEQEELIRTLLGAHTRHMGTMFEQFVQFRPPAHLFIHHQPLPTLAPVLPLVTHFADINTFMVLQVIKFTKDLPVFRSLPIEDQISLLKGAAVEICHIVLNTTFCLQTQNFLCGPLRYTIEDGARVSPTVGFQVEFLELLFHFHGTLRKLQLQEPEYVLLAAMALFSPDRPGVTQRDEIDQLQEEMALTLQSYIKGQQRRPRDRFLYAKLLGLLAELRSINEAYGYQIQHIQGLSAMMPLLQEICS
# In short: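 Cell line: HepG2 double-stable for hCAR and CYP2B6-2.2kb reporter. Agonist: CITCO, 50 nM final. Compounds: 15 concentrations, 24 h, 37 C. Detection: ONE-Glo luminescence.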
# [5] = qHTS assay to identify small molecule antagonists of the estrogen related receptor signaling pathway with the pleiotropic PPARgamma coactivator (PGC) from Tox21 10K library - cell viability counter screen (AID 1224840; active = well fitted cell-killing curve with a large enough effect in the repeat runs, not every such curve was filed as active; also: nearly all actives have a fitted effect of over 40% in size; also: potency is read from the fitted curve at half-maximal effect)
# In short: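 Following seeding of 2,000 PGC/ERR cells/well and 6 hours' incubation, test compounds were delivered in DMSO. The plates then sat 17.5 hours at 37 C before a fluorogenic live-cell protease reagent (CellTiter-Fluor) was read after 30 min.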
# [6] = target: Thyrotropin receptor (Homo sapiens) (UniProt P16473); assay: qHTS assay to identify small molecule agonists of the thyroid stimulating hormone receptor (TSHR) signaling pathway (AID 1224843; calls by dose curve; also: nearly all actives have a fitted effect of over 45% in size; also: potency is read from the fitted curve at half-maximal effect)
# Chain of Thyrotropin receptor (Homo sapiens) (P16473 whole entry, looked up): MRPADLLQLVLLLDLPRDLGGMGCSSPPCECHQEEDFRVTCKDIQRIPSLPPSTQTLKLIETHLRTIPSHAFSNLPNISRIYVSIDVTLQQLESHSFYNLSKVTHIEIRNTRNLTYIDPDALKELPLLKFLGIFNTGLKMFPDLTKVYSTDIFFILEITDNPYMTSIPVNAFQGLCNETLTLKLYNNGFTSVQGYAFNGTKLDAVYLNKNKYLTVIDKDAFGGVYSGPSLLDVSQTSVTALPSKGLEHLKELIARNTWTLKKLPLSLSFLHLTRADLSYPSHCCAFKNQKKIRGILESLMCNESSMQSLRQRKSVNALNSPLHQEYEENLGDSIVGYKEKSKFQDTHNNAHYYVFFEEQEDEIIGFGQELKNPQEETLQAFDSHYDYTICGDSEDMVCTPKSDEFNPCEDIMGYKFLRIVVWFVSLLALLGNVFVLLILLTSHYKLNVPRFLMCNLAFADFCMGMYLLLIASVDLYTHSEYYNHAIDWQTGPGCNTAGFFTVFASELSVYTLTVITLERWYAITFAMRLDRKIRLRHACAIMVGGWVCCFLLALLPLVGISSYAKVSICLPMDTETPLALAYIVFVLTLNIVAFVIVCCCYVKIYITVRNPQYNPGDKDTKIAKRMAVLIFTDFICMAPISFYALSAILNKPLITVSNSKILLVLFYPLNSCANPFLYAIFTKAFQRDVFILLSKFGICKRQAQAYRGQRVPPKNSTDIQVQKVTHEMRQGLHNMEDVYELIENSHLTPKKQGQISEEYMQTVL
# In short: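 Cell line HEK293 with TSHR; density 800/well. Exposure 30 min RT. Readout HTRF cAMP (cAMP-d2/anti-cAMP-cryptate), 1 h RT before reading.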
# [7] = qHTS assay to identify small molecule agonists of the hypoxia (HIF-1) signaling pathway - cell viability counter screen (AID 1224844; calls by dose curve; also: nearly all actives have a fitted effect of over 50% in size; also: potency is read from the fitted curve at half-maximal effect)
# In short: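 Cells (HRE-bla ME-180, 2,000 per well) sat 5 hrs at 37C, got compound for 17 hrs, were read for CCF4-AM FRET, and were finally lysed with CellTiter-Glo for a 30 min room-temperature luminescence read.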
# [8] = qHTS assay to identify small molecule agonists of H2AX (AID 1224845; active = well fitted activation curve with a large enough effect in the signal ratio in the repeat runs, not every such curve was filed as active; the % refers to the signal ratio)
# In short: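 Wild-type CHO-K1 cells plated overnight, then exposed 3 hr at 37C to compounds at 15 concentrations (0.76% DMSO). Lysed, then HTRF anti-pH2AX(S139)-cryptate/anti-H2AX-d2 detection after 24 hr at room temperature; emissions 665 and 620 nm.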
# [9] = qHTS assay to identify small molecule agonists of the hypoxia (HIF-1) signaling pathway (AID 1224846; active = well fitted activation curve with a large enough effect in the signal ratio in the repeat runs, not every such curve was filed as active; the % refers to the signal ratio)
# In short: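 A low-serum medium (0.5% dialyzed FBS) holding 2,000 HRE-bla ME-180 cells per well is preincubated for 5 hrs, dosed with compounds by pintool, and kept a further 17 hrs at 37C, 5% CO2 before CCF4-AM FRET detection of beta-lactamase.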
# [10] = qHTS RealTime-Glo MT Cell Viability Assay in HepG2 cells - 24 hour (AID 1224867); also: nearly all actives have a fitted effect of over 50% in size; also: potency is read from the fitted curve at half-maximal effect
# In short: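 Real-time, nonlytic viability: 600 HepG2 cells/well mixed with NanoLuc enzyme plus prosubstrate; 5 h settle, compound (DMSO) added by pintool; luminescence monitored over 40 h at 37 C.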
# [11] = qHTS RealTime-Glo MT Cell Viability Assay in HEK293 cells - 32 hour (AID 1224868); also: nearly all actives have a fitted effect of over 50% in size; also: potency is read from the fitted curve at half-maximal effect; as to activity change, negative = cytotoxic: top concentration of the series differs between compounds
# In short: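 Cells + reagent dispensed (600 cells/well, HEK293) → 5 h at 37 C/5% CO2 → 23 nL compound in DMSO pinned → 40 h at 37 C → luminescence read at 0, 8, 16, 24, 32, 40 h.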
# [12] = A CellTox Green Cytotoxicity Assay to monitor cytotoxicity in HEK293 cells - 0 hour (AID 1224869); also: nearly all actives have a fitted effect of over 50% in size
# In short: (§1)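 Fluorescence intensity, read at 0, 8, 16, 24, 32 and 40 h of compound treatment, reflected dye binding to DNA of dead HEK293 cells; compounds (23 nL, DMSO) were added 5 h after plating cells with reagent.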
# [13] = qHTS RealTime-Glo MT Cell Viability Assay in HepG2 cells - 40 hour (AID 1224870); also: nearly all actives have a fitted effect of over 50% in size; also: potency is read from the fitted curve at half-maximal effect
# In short: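 HepG2 cells mixed with RealTime-Glo MT reagents (NanoLuc plus cell-permeant prosubstrate) were seeded at 600 cells/well, incubated 5 h at 37 C/5% CO2, then pinned with compounds in DMSO; nonlytic luminescence tracked viability during 40 h treatment.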
# [14] = A CellTox Green Cytotoxicity Assay to monitor cytotoxicity in HEK293 cells - 40 hour (AID 1224871); also: nearly all actives have a fitted effect of over 45% in size; also: potency is read from the fitted curve at half-maximal effect
# In short: as §1
# [15] = target: Nuclear receptor subfamily 1 group I member 3 (Homo sapiens) (UniProt Q14994); assay: qHTS assay to identify small molecule agonists of the constitutive androstane receptor (CAR) signaling pathway (AID 1224839);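 also: HepG2 cells stably carrying human CAR and a CYP2B6 luciferase reporter; nearly all actives have a fitted effect of over 15% in size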
# In short: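 Double-stable HepG2 cells (hCAR, CYP2B6-2.2kb) seeded 4 h before compound addition. Exposure 24 h with 0.75 uM PK11195 final. Luciferase detected by ONE-Glo.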
# [16] = qHTS assay to identify small molecule agonists of H2AX - cell viability counter screen (AID 1224847; calls by dose curve; also: nearly all actives have a fitted effect of over 30% in size; also: potency is read from the fitted curve at half-maximal effect; as to activity change, negative = cytotoxicity: top concentration of the series differs between compounds)
# In short: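 Quantitative HTS viability measurement: CHO-K1 wild-type cells in serum (10% FBS) medium, short 3 hr drug exposure at 37C with 0.76% DMSO, CellTiter-Glo luminescent detection.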
# [17] = qHTS assay to identify small molecule agonists of the estrogen related receptor signaling pathway with the pleiotropic PPARgamma coactivator (PGC) from Tox21 10K library (AID 1224842); also: nearly all actives have a fitted effect of over 15% in size
# In short: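 PGC/ERR reporter cells (NTP line) were seeded 2,000 per well, rested 6 h at 37 C/5% CO2, then pin-dosed with compounds in DMSO for 18 h at 37 C; luciferase read by One-Glo luminescence after 30 min at room temperature.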
# [18] = qHTS assay to identify small molecule antagonists of the estrogen related receptor (ERR) signaling pathway from Tox21 library (AID 1224848); also: nearly all actives have a fitted effect of over 50% in size; also: potency is read from the fitted curve at half-maximal effect
# In short: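 Screening used an ERR reporter line supplied by NTP, exposed for 18 h at 37 C to library compounds delivered in DMSO. Signal was luciferase luminescence developed with ONE-Glo at room temperature for 30 min.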
# [19] = qHTS assay to identify small molecule agonists of the estrogen related receptor (ERR) signaling pathway from Tox21 library (AID 1224849; calls by dose curve; also: nearly all actives have a fitted effect of over 15% in size); details: ERR reporter cell line, ONE-Glo luciferase, 18 h; at 92.4 µM (top of the series) unless noted
# In short: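 Screening used an NTP-provided ERR luciferase cell line. Compounds in DMSO were added 6 h after seeding and left 18 h at 37 C before a 30 min ONE-Glo step and luminescence reading.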
# [20] = qHTS assay to identify small molecule antagonists of the estrogen related receptor signaling pathway with the pleiotropic PPARgamma coactivator (PGC) from Tox21 10K library (AID 1224841; call rule not given here; also: potency is read from the fitted curve at half-maximal effect)
# In short: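 qHTS antagonist format: PGC/ERR cells, 2k/well, compound in DMSO by pin transfer after 6 h attachment, 18 h treatment at 37 C, One-Glo luminescence read at 30 min.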
smiles,measurement,setting,value
O=C(O)CC(=O)O,Potency,[1],inactive
same,Potency,[2],inactive
same,Potency,[3],inactive
same,Potency,[4],inactive
same,Potency,[5],inactive
same,Potency,[6],inactive
same,Potency,[7],inactive
same,Potency,[8],inactive
same,outcome,[9],inactive
same,Potency,[10],inactive
same,Potency,[11],inactive
same,Potency,[12],inactive
same,Potency,[13],inactive
same,Potency,[14],inactive
CCCCN(C)C,Potency,[1],inactive
same,Potency,[2],inactive
same,Potency,[3],inactive
same,Potency,[4],inactive
same,Potency,[15],inactive
same,Potency,[6],inactive
same,Potency,[7],inactive
same,Potency,[8],inactive
same,outcome,[9],inactive
same,Potency,[16],inactive
same,Potency,[10],inactive
same,Potency,[11],inactive
same,Potency,[12],inactive
same,Potency,[13],inactive
same,Potency,[14],inactive
CCCCCCCCCCCCN(CCO)CCO,Potency,[1],inactive
same,Potency,[2],68.3 µM (active)
same,Potency,[3],68.3 µM (active)
same,Potency,[15],inactive
same,Potency,[5],60.9 µM (active)
same,Potency,[17],inactive
same,Potency,[6],inactive
same,Potency,[16],100 µM (active)
same,Potency,[18],60.9 µM (active)
same,"activity change, positive = activation",[19],-79.7%
same,Potency,[10],48.8 µM (active)
same,Potency,[11],43.5 µM (active)
same,Potency,[12],inactive
same,Potency,[13],38.7 µM (active)
same,Potency,[14],54.7 µM (active)
CC(C)(C)CC(C)(C)c1ccccc1O,Potency,[1],inactive
same,Potency,[2],inactive
same,Potency,[3],inactive
same,Potency,[15],inactive
same,Potency,[5],inactive
same,Potency,[20],inactive
same,Potency,[17],inactive
same,Potency,[6],13.8 µM (active)
same,Potency,[16],90.3 µM (active)
same,"activity change, positive = activation",[19],1.59%
same,Potency,[10],inactive
same,Potency,[12],inactive
same,Potency,[14],39.1 µM (active)
COc1cc(C(C)C)c2c(c1)S(=O)(=O)N(COc1cc(=O)n3cccc(OCCN4CCCCC4)c3n1)C2=O,"activity change, negative = inhibition",[1],-3.11% [at 23.6 µM]
same,"viability change, negative = cytotoxic",[2],-20.4% [at 19 µM]
same,"activity change, negative = cytotoxicity",[3],-19.6% [at 19 µM]
same,activation,[15],-2.29% [at 19 µM]
same,"viability change, negative = cytotoxic",[5],-15.4% [at 19 µM]
same,activation,[6],-0.216% [at 19 µM]
same,"activity change, negative = cytotoxicity",[7],-17% [at 15.8 µM]
same,Potency,[16],24 µM (active)
same,"activity change, negative = cytotoxicity",[10],-8.66% [at 15.8 µM]
same,cytotoxicity,[12],-2.82% [at 15.8 µM]
C[C@@H]1CC[C@H]2C(C)(C)[C@H]3C[C@@]12CC[C@@]3(C)O,Potency,[1],inactive
same,Potency,[2],inactive
same,Potency,[3],inactive
same,Potency,[4],inactive
same,Potency,[5],inactive
same,Potency,[20],54.4 µM (active)
same,Potency,[17],inactive
same,Potency,[6],54.4 µM (active)
same,Potency,[7],inactive
same,Potency,[8],inactive
same,outcome,[9],inactive
same,Potency,[18],inactive
same,"activity change, positive = activation",[19],-6.53%
same,Potency,[10],inactive
same,Potency,[11],inactive
same,Potency,[12],inactive
same,Potency,[13],inactive
same,Potency,[14],38.8 µM (active)
CN1CCN(C2Cc3ccccc3Sc3ccc(Cl)cc32)CC1 (configuration not stated),Potency,[1],inactive
same,Potency,[2],inactive
same,Potency,[3],inactive
same,Potency,[15],inactive
same,Potency,[5],inactive
same,Potency,[20],inactive
same,Potency,[6],inactive
same,Potency,[7],23.9 µM (active)
same,Potency,[16],inactive
same,Potency,[18],26.6 µM (active)
same,"activity change, positive = activation",[19],-28.3% [at 42.5 µM]
same,Potency,[12],inactive
same,Potency,[14],21.3 µM (active)
C=CC(=C)CC/C=C(\C)CCC=C(C)C,"activity change, negative = inhibition",[1],0.425% [at 23.6 µM]
same,"viability change, negative = cytotoxic",[2],4.77% [at 19 µM]
same,"activity change, negative = cytotoxicity",[3],-2.25% [at 19 µM]
same,activation,[15],4.39% [at 19 µM]
same,"viability change, negative = cytotoxic",[5],-0.28% [at 19 µM]
same,"activity, negative = inhibition",[20],0% [at 19 µM]
same,activation,[17],0% [at 19 µM]
same,activation,[6],-0.893% [at 19 µM]
same,"activity change, negative = cytotoxicity",[7],1.43% [at 15.8 µM]
same,activation (H2AX phosphorylation),[8],-0.467% [at 31.6 µM]
same,activation,[9],-0.763% [at 15.8 µM]
same,"activity change, negative = cytotoxicity",[16],2.41% [at 31.6 µM]
same,"activity, negative = inhibition",[18],-7.19% [at 19 µM]
same,"activity change, positive = activation",[19],-3.55% [at 19 µM]
same,"activity change, negative = cytotoxicity",[10],0.599% [at 15.8 µM]
same,"activity change, negative = cytotoxic",[11],-12.8% [at 15.8 µM]
same,cytotoxicity,[12],0.448% [at 15.8 µM]
same,"activity change, negative = cytotoxic",[13],-6.2% [at 15.8 µM]
same,cytotoxicity increase,[14],4.27% [at 15.8 µM]

# — PubChem BioAssay (Tox21)
